# From PubChem
# Compounds with a hit are over-represented: about 17% of the library has one in this group of screens.
# TDP1 cell noCPT = qHTS for Inhibitors of human tyrosyl-DNA phosphodiesterase 1 (TDP1): qHTS in cells in absence of CPT. DT40 Tdp1-/- hTDP1 cells, no CPT, ATP luminescence, 48 h. Potency, µM (series often up to 46.2 µM), actives largely listed as inhibitors. 15% of 420,000 active; note: nearly all actives have a fitted effect of over 55% in size
#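 Readout: luminescence from CellTiter-Glo after 30 min in the dark at RT. Cells: DT40 Tdp1-/- with stable hTDP1, 400/well. Exposure: compounds alone, ≥48 hr, 37 °C.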
# TDP1 cell CPT = qHTS for Inhibitors of human tyrosyl-DNA phosphodiesterase 1 (TDP1): qHTS in cells in presence of CPT | chicken DT40 Tdp1-/-;hTDP1 cells + 20 nM CPT, ATP luminescence, 48 h | Potency, µM (highest dose often 46.2 µM), usual class: inhibitors | 12% of 420,000 active | AID 686979, 2013; note: nearly all actives have a fitted effect of over 55% in size
#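 Cell growth measured by CellTiter-Glo luminescence after a minimum 48 h, 37 C compound exposure with 20 nM CPT in Tdp1-knockout DT40 cells stably expressing hTDP1, seeded 400/well; qHTS titration format.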
# HT1080-NT tox = qHTS for induction of synthetic lethality in tumor cells producing 2HG: qHTS for the HT-1080-NT fibrosarcoma cell line | 1.6% of 360,000 active | HT-1080-NT fibrosarcoma viability, CellTiter-Glo ATP luminescence, 48 h | AID 686970, 2013 | Potency, µM (series often up to 46.1 µM), usual class: cytotoxic;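 note: NT is the 2HG producing partner of a matched IDH1 knockdown line; nearly all actives have a fitted effect of over 55% in size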
#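 Viability by CellTiter-Glo luminescence after 48 h compound exposure at 37C of HT-1080-NT cells (750/well, RPMI, 5% FBS). % activity scaled between DMSO wells and medium-only wells, then curve-fitted and categorized by curve class.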
# HT1080 IDH1KD tx = qHTS for induction of synthetic lethality in tumor cells producing 2HG: qHTS for the HT-1080-IDH1KD cell line; HT-1080 IDH1 knockdown viability, ATP luminescence, 48 h; Potency, µM (series often up to 46.1 µM), usual class: cytotoxic; 2% of 360,000 active; AID 686971, 2013
#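 After a 2 h attachment period, IDH1KD HT-1080 cells took pin-transferred compound for 48 h at 37 °C; ATP-based luminescence after 10 min room-temperature reagent incubation reported viability.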
# TGFb inhibitor = qHTS for Inhibitors of TGF-b. HepG2 CAGA-GFP TGF-b/SMAD3 reporter, GFP fluorescence, 18 h; TGF-beta stimulated, 500 pg/mL final. Potency, µM (top dose mostly 46.1 µM), hits mostly inhibitors. 1.2% of 410,000 active. AID 588855, 2011; note: nearly all actives have a fitted effect of over 65% in size
#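 GFP signal (ex488/em500-530) from TGF-beta-stimulated HEPG2 CAGA-GFP cells, 500 pg/mL final, 18 h at 37 degrees C in DMEM plus 1% FBS, normalized to unstimulated and DMSO-stimulated controls.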
# HepG2 tox = qHTS for Inhibitors of TGF-b: Cytotox Counterscreen; HepG2 CAGA-GFP viability, ATP luminescence, 18 h; Potency, µM (top dose mostly 46.1 µM), hits mostly cytotoxic; 0.76% of 410,000 active
#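 CellTiter-Glo luminescence gave cytotoxicity after 18 hours at 37 degrees C. The cells were HepG2 CAGA-GFP in 1% FBS DMEM, stimulated with 500 pg/mL TGF-beta after compound addition. %Activity was normalised to no-cell wells (complete cell-killing) and DMSO (no toxicity), and curves were fitted and classified.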
# Numbers stand for hits; . = inactive; ? = inconclusive; / = no result shown; [ ] = remark or other dose. Calls come from the whole dose curve; as a rule, active = well fitted curve in the direction sought with a large enough effect; inconclusive = small, poorly fitted or top-dose-only effect, or another doubt; inactive = no such curve, though single readings can be large; an effect the other way counts as inactive or inconclusive.
SMILES,TDP1 cell noCPT,TDP1 cell CPT,HT1080-NT tox,HT1080 IDH1KD tx,TGFb inhibitor,HepG2 tox
Fc1ccc(-n2nc(-c3ccccc3)c3cnc4ccccc4c32)cc1Cl,.,.,/,/,.,.
COc1cccc(CNC(=O)c2cccc(N3CCCS3(=O)=O)c2)c1,.,.,/,/,.,.
COc1ccc(-c2cc(C)no2)cc1S(=O)(=O)N1CCOc2ccccc21,18.4µM,?,.,.,.,.
Cc1noc(C)c1COc1ccccc1C(=O)N1CCN(S(=O)(=O)c2cccc(Cl)c2)CC1,.,.,.,.,.,.
CCc1c(C)nc2ncnn2c1N1CCC(C(=O)Nc2ccc(C)cc2)CC1,15µM,21µM,?,?,.,.
COc1ccc(-c2c(C#N)c(SCC(=O)Nc3ccc(C)cc3)nc(C)c2C(=O)Nc2ccccc2)cc1,.,.,/,/,.,.
O=C(CCNC(=O)N1CCn2c1nc1ccccc12)NCc1ccccc1,.,.,.,.,.,.
Cn1c(=O)c2c(-c3ccccc3)n3c4ccccc4nc(-c4ccccc4)c3c2n(C)c1=O,15µM,?,/,/,.,.
O=C(Nc1ccc(Oc2ccccc2)cc1)c1csc([C@@H]2O[C@H](CO)[C@@H](O)[C@H]2O)n1,21µM,16µM,?,7.3µM,.,.
CCCCC(OC(=O)CN1C(=O)COc2ccccc21)C(=O)NC1CCCCC1 (stereo unspecified),16.4µM,.,.,.,.,.
Cc1nc2cc(F)ccc2n1C1CCN(C(=O)c2c(F)cccc2F)CC1,21µM,12µM,.,.,.,.
Cc1cc2oc(=O)c(CC(=O)NCCCO)c(C)c2c2occ(C(C)(C)C)c12,.,?,.,.,.,.
O=C(CSc1ccc(-c2nc3ccccc3[nH]2)cn1)N1CCN(C(=O)c2ccco2)CC1,?,23.1µM,.,.,.,.
COc1cccc(/C=N/NC(=O)C(=O)NCc2ccco2)c1O,21µM,7.3µM,8.9µM,7.1µM,.,.
CCN(CC(=O)NCc1cccs1)C(=O)c1cccc(S(=O)(=O)N2CCc3ccccc32)c1,?,?,.,.,.,.
Cc1nc2c3cc(Cl)ccc3n(CCN3CCCCC3)c2s1,23µM,21µM,?,?,.,.
Fc1ccc(C2CC(c3ccccc3)n3ncnc3N2)cc1 (stereo unspecified),.,.,.,.[9.24 µM],?,.
O=C(Nc1cccc2nsnc12)c1cc2c(cc1Cl)Sc1nccn1S2(=O)=O,?,23µM,.,.,.,.
Cc1c(NS(=O)(=O)c2ccc3c(c2)OCCO3)cccc1-c1nc2cccnc2s1,12µM,?,.,.,?,.
CN[C@@H](CO)C(=O)NC[C@H]1O[C@@H](n2cnc3c(=O)[nH]c(N)nc32)[C@H](O)[C@@H]1O,.,.,.,.,.,.
COc1ccc(NC(=O)C2CC(=O)N(c3ccccc3Cl)C2)c(OC)c1 (stereo unspecified),.,.,.,.,.,.
C(#CSCc1ccccc1)SCc1ccccc1,.,.,.,.,.,.
CC(C)(C)OC(=O)N1CCC(NC(=O)c2ncn(Cc3ccccc3)c2C(=O)NC2CCN(C(=O)OC(C)(C)C)CC2)CC1,?,23µM,.,.,?,.
COc1ccc(CCNC(=S)Nc2ccc(OC)cc2)cc1,?,?,.,.,.,.
Cc1c(Cl)cccc1-c1ccc(C(=O)N2CCN(c3ccc([N+](=O)[O-])cc3)CC2)o1,25.9µM,?,.,.,.,.
SMILES,TDP1 cell noCPT,TDP1 cell CPT,HT1080-NT tox,HT1080 IDH1KD tx,TGFb inhibitor,HepG2 tox
O=C(CN1C(=O)/C(=C/c2ccc(Cl)cc2)SC1=S)NC1C=CS(=O)(=O)C1 (stereo unspecified),5.8µM,6.5µM,.,.,.,.
COc1ccc(-n2nc(C(=O)NCC(=O)NCc3ccc(F)cc3)c3ccccc3c2=O)cc1,18µM,.,.,.,.,.
Cc1ccc2c(c1)N(CC(=O)NC(C)CCc1ccccc1)C(=O)c1cccnc1O2 (stereo unspecified),?,.,.,.,.,.
CN(C)c1ccc(CNS(=O)(=O)c2csc(C(N)=O)c2)cc1,7.31µM,23.1µM,.,.,.,.
CC(C)C1C(=O)N(Cc2cn(Cc3ccco3)nn2)CCS(=O)(=O)N1Cc1ccc(-c2ccc(Cl)cc2)cc1 (stereo unspecified),6.5µM,9.2µM,?,?,?,.
CC(Nc1ncnc2ccccc12)c1ccccc1 (stereo unspecified),0.73µM,1.2µM,?,.,.,.
COc1ccc(Nc2cc(C(=O)NCCCN3CCN(c4ccc(OC)cc4)CC3)c3ccccc3n2)cc1,8.2µM,8.2µM,/,/,.,.
COC(=O)[C@@H]1CCCN1Cc1ccc2c(c1)CN(Cc1cccc(Cl)c1)CCO2,.,.[9.04 µM],/,/,/,/
CCOC(=O)N1CCN(C(=O)CCl)CC1,?,?,?,?,.,.
Cc1ccccc1-n1c(C)nnc1SC(C)C(=O)NCc1ccco1 (stereo unspecified),.,.,/,/,.,.
CN(C)c1ccc(/C=C/c2c3c(nc4ccccc24)CCCC3)cc1,?,?,/,/,.,.
c1ccc(Cc2nc3ccccc3n2Cc2ccccc2)cc1,?,.,.,?,?,.
COc1ccc(S(=O)(=O)N2CCCCC2)cc1NC(=O)c1ccc2c(c1)OCO2,14.6µM,?,.,.,.,.
CCOC(=O)C1=CCC(c2ccccc2)N(S(=O)(=O)c2ccccc2)C1 (stereo unspecified),18.4µM,23.1µM,.,.,.,.
CNS(=O)(=O)c1cc(Nc2ncnc3sccc23)ccc1C,?,14.6µM,.,.,.,.
Cn1c(=O)cc(OCC(=O)N2CCN(c3cccc(C(F)(F)F)c3)CC2)c2ccccc21,15µM,21µM,.,.,.,.
CC1CCN(S(=O)(=O)c2ccc(NC(=O)Cn3nnc(-c4ccccc4F)n3)cc2)CC1,?,.,20µM,?,?,.
CN(CC(=O)NC(=O)NCc1ccccc1)Cc1ccc(Cl)c(Cl)c1,29.1µM,20.6µM,.,.,.,.
